# Results reported in PubChem BioAssay (NCI).
# This is part of a sample that, as a whole, favours compounds with a hit. Of some 79,000 tested, about 15% had one in any assay. Values without a mark were called inactive. Activity calls are given as the source filed them. No stated cut-off is given here; in the data, active means growth inhibition above about 70%; inactive means the rest.
# Key:
# [1] = NCI Yeast Anticancer Drug Screen. Data for the mgt1 strain (AID 153); settings: S. cerevisiae mgt1 mutant growth inhibition, stronger effect = higher value
# Summary of the method: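 Compounds were applied to mgt1 mutant yeast, and growth was then compared against vehicle-treated control cultures to give percent inhibition.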
# [2] = NCI Yeast Anticancer Drug Screen. Data for the rad50 strain (AID 155);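 further: 0% = growth of vehicle-only cultures of the same strain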; settings: S. cerevisiae rad50 strain growth inhibition, stronger effect = higher value
# Summary of the method: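 Compounds were tested on a yeast strain with an engineered DNA damage repair alteration; the reported value is growth inhibition normalised to vehicle treatment.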
# [3] = NCI Yeast Anticancer Drug Screen. Data for the mec2-1 strain (AID 157); settings: S. cerevisiae mec2-1 strain, stronger effect = higher value
# Summary of the method: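 Compounds were applied to mec2-1 yeast cells. Their growth was then compared with that of vehicle-treated cultures to give growth inhibition.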
# [4] = NCI Yeast Anticancer Drug Screen. Data for the rad14 strain (AID 159);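 further: 0% = growth of vehicle-treated control cultures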; settings: S. cerevisiae rad14 strain growth inhibition, stronger effect = higher value
# Summary of the method: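 Compound-treated yeast with a defined DNA-repair lesion; growth inhibition normalised to vehicle-treated cultures.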
# [5] = NCI Yeast Anticancer Drug Screen. Data for the sgs1 mgt1 strain (AID 161);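 further: 0% = growth of cultures given vehicle only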; settings: S. cerevisiae sgs1 mgt1 strain, stronger effect = higher value
# Summary of the method: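 Compounds are added to genetically altered yeast, and growth is compared with cultures given vehicle alone to give percent inhibition.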
# [6] = NCI Yeast Anticancer Drug Screen. Data for the CLN2oe strain (AID 163);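 further: 0% = growth of vehicle-only control cultures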; settings: S. cerevisiae CLN2oe strain, stronger effect = higher value
# Summary of the method: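 Cells of an engineered yeast line with disturbed cell-cycle regulation are treated with compound. Inhibition of growth is then calculated relative to the vehicle-treated reference.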
# [7] = NCI Yeast Anticancer Drug Screen. Data for the cln2 rad14 strain (AID 165);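 further: 0% = growth equal to vehicle treated cultures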; settings: S. cerevisiae cln2 rad14 strain, stronger effect = higher value
# Summary of the method: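 Strain: cln2 rad14 yeast, altered in cell cycle control and DNA damage repair. Read-out: growth inhibition vs vehicle.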
# [8] = NCI Yeast Anticancer Drug Screen. Data for the bub3 strain (AID 167); settings: S. cerevisiae bub3 mutant strain, stronger effect = higher value
# Summary of the method: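 Growth of a checkpoint-deficient yeast mutant is measured after compound exposure. Values represent inhibition relative to vehicle.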
# [9] = NCI Yeast Anticancer Drug Screen. Data for the wt2 strain (AID 169);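 further: 0% = growth of vehicle-treated yeast cultures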; settings: S. cerevisiae wt2 strain growth inhibition, stronger effect = higher value
# Summary of the method: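 Growth of compound-treated yeast is measured and expressed as inhibition relative to vehicle-only controls.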
# [10] = NCI Yeast Anticancer Drug Screen. Data for the mlh1 strain (AID 171);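 further: 0% = growth of vehicle-treated control cultures of the same strain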; settings: S. cerevisiae mlh1 strain growth inhibition, stronger effect = higher value
# Summary of the method: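 Test agents were incubated with yeast bearing a defined DNA damage repair or cell cycle control alteration; values are growth inhibition normalised to vehicle-treated cultures.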
# [11] = NCI Yeast Anticancer Drug Screen. Data for the sgs1 strain (AID 173);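 further: 0% = growth of vehicle-only control cultures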; settings: S. cerevisiae sgs1 mutant, stronger effect = higher value
# Summary of the method: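 Strain with an altered DNA repair or cell cycle pathway exposed to compound. Growth then measured. Value = inhibition versus vehicle control.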
# [12] = NCI Yeast Anticancer Drug Screen. Data for the mlh1 rad18 strain (AID 175); settings: S. cerevisiae mlh1 rad18 strain growth inhibition, stronger effect = higher value
# Summary of the method: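 A repair-deficient yeast strain is exposed to test compound, and growth is scored relative to vehicle-treated controls.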
# [13] = NCI Yeast Anticancer Drug Screen. Data for the rad18 strain (AID 177); settings: S. cerevisiae rad18 mutant growth inhibition, stronger effect = higher value
# Summary of the method: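 DNA-repair-defective yeast; compound treatment; growth inhibition scored against vehicle.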
# [14] = at 5.0 µM (retest, dose inferred, filed as 0.5)
# [15] = at 50.0 µM (retest, dose inferred, filed as 5.0)
smiles,measurement,setting,value
N=c1oc2ccccc2cc1-c1nc2ccccc2[nH]1,growth inhibition,[1]; at 1.2 µM,13%
same,growth inhibition,[1]; at 3.7 µM,11%
same,growth inhibition,[1]; at 11.0 µM,24%
same,growth inhibition,[1]; at 33.0 µM,43%
same,growth inhibition,[1]; at 100.0 µM,79% (active)
same,growth inhibition,[2]; at 1.2 µM,15%
same,growth inhibition,[2]; at 3.7 µM,18%
same,growth inhibition,[2]; [14],7%
same,growth inhibition,[2]; at 11.0 µM,31%
same,growth inhibition,[2]; at 33.0 µM,64%
same,growth inhibition,[2]; [15],85% (active)
same,growth inhibition,[2]; at 50.0 µM,70%
same,growth inhibition,[2]; at 100.0 µM,88% (active)
same,growth inhibition,[3]; at 1.2 µM,-6%
same,growth inhibition,[3]; at 3.7 µM,10%
same,growth inhibition,[3]; [14],2%
same,growth inhibition,[3]; at 11.0 µM,11%
same,growth inhibition,[3]; at 33.0 µM,26%
same,growth inhibition,[3]; [15],66%
same,growth inhibition,[3]; at 50.0 µM,31.8%
same,growth inhibition,[3]; at 100.0 µM,62%
same,growth inhibition,[4]; at 1.2 µM,5%
same,growth inhibition,[4]; at 3.7 µM,11%
same,growth inhibition,[4]; at 11.0 µM,25%
same,growth inhibition,[4]; at 33.0 µM,39%
same,growth inhibition,[4]; at 100.0 µM,88% (active)
same,growth inhibition,[5]; [14],13%
same,growth inhibition,[5]; [15],62%
same,growth inhibition,[5]; at 50.0 µM,47.8%
same,growth inhibition,[6]; at 1.2 µM,6%
same,growth inhibition,[6]; at 3.7 µM,-21%
same,growth inhibition,[6]; at 11.0 µM,12%
same,growth inhibition,[6]; at 33.0 µM,25%
same,growth inhibition,[6]; at 100.0 µM,47%
same,growth inhibition,[7]; [14],5%
same,growth inhibition,[7]; [15],27%
same,growth inhibition,[7]; at 50.0 µM,28.3%
same,growth inhibition,[8]; at 1.2 µM,-13%
same,growth inhibition,[8]; at 3.7 µM,-12%
same,growth inhibition,[8]; [14],23%
same,growth inhibition,[8]; at 11.0 µM,-3%
same,growth inhibition,[8]; at 33.0 µM,9%
same,growth inhibition,[8]; [15],56%
same,growth inhibition,[8]; at 50.0 µM,33.8%
same,growth inhibition,[8]; at 100.0 µM,57%
same,growth inhibition,[9]; at 1.2 µM,-31%
same,growth inhibition,[9]; at 3.7 µM,-29%
same,growth inhibition,[9]; at 11.0 µM,-13%
same,growth inhibition,[9]; at 33.0 µM,47%
same,growth inhibition,[9]; at 100.0 µM,80% (active)
same,growth inhibition,[10]; at 1.2 µM,0%
same,growth inhibition,[10]; at 3.7 µM,3%
same,growth inhibition,[10]; at 11.0 µM,17%
same,growth inhibition,[10]; at 33.0 µM,42%
same,growth inhibition,[10]; at 100.0 µM,82% (active)
same,growth inhibition,[11]; at 1.2 µM,15%
same,growth inhibition,[11]; at 3.7 µM,28%
same,growth inhibition,[11]; at 11.0 µM,41%
same,growth inhibition,[11]; at 33.0 µM,59%
same,growth inhibition,[11]; at 100.0 µM,82% (active)
same,growth inhibition,[12]; [14],6%
same,growth inhibition,[12]; [15],84% (active)
same,growth inhibition,[12]; at 50.0 µM,16.6%
same,growth inhibition,[13]; at 1.2 µM,2%
same,growth inhibition,[13]; at 3.7 µM,5%
same,growth inhibition,[13]; at 11.0 µM,14%
same,growth inhibition,[13]; at 33.0 µM,27%
same,growth inhibition,[13]; at 100.0 µM,71% (active)
